Most compounds without a hit are left out; they make up all but 4.8% or so of the library.
DAX1 inh-1 = blocks DAX1 repression of SF-1 activated StAR promoter; inhibition, % at 6.8 µM; HEK293T StAR-luciferase reporter, SF-1/DAX-1 repression relief; AID 652010; 370,000 tested, 1.1% active;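 active = inhibition above the mean over all tested compounds plus 3 SD, cut at about 3.6% in these data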;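 also: 0% = DAX-1 cells with DMSO and 100% = cells lacking DAX-1 with DMSO; higher inhibition means more luminescence from relief of DAX-1 repression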
SMARCA2 activ = SMARCA2 function activation, primary screen; activation, % at 9.1 µM; 370,000 tested, 1% active; MG213 cells, MMTV-luciferase reporter, dexamethasone, overnight; in the data active = activation above about 7.8%;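 also: 0% = vehicle wells and 100% = reference activator wells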
hgDAF-12 ag = hgDAF-12 agonism, primary luciferase screen. HEK293 GAL4-hgDAF12 UAS-luciferase reporter, agonist luminescence; normalized to butyrate control. activation, % at 6.8 µM. 370,000 tested, 1.8% active. AID 687014;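 active = activation above a cutoff set at the mean of all screened compounds plus 3 SD, cut at about 10% in these data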;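 also: 0% = DMSO wells and 100% = sodium butyrate wells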
hcDAF-12 act = activators of H. contortus DAF-12 nuclear receptor | HEK293 hcDAF-12 lit1-tk-luc reporter, luminescence; 0% DMSO, 100% Δ7-dafachronic acid | activation, % at 6.8 µM | 370,000 tested, 1.4% active;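 active = activation above the mean of all tested compounds plus 3 SD, cut at about 5.5% in these data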;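 also: 100% = response to 3 µM Δ7-dafachronic acid high control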
ssDAF12 agonist = activates DAF-12 receptor from parasite S. stercoralis; activation, % at 6.8 µM; 370,000 tested, 1% active; AID 652126; HEK293 ssDAF-12/GRIP1 lit1-tk-luc reporter, luminescence; % of 3 µM dafachronic acid response;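 active = activation above the mean over all tested compounds plus 3 SD, cut at about 0.9% in these data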;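 also: 0% = DMSO-only wells and 100% = 3 µM delta7-dafachronic acid wells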
DAX1 inh-2 = inhibitors of human orphan nuclear receptor DAX1 (NR0B1); inhibition, % at 6.75 µM; HEK293 Gal4-DAX1 luciferase reporter, luminescence; 340,000 tested, 0.99% active; P51843; AID 504766;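 active = inhibition above the mean over all tested compounds plus 3 SD, cut at about 4.2% in these data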;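 also: 0% = DAX1-transfected cells with DMSO and 100% = empty-vector control cells with DMSO; inhibition shows as a rise in luminescence from relieved DAX1 repression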
Target sequence (P51843 207-470 limits assumed): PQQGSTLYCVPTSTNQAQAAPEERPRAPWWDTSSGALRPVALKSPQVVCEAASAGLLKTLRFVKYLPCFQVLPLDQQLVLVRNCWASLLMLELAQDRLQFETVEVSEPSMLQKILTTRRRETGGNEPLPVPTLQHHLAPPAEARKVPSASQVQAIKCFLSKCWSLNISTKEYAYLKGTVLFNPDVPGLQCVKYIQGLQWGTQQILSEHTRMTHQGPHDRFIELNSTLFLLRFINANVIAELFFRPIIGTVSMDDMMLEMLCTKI
An asterisk follows results filed as active; x = not tested or not shown.

SMILES	DAX1 inh-1	SMARCA2 activ	hgDAF-12 ag	hcDAF-12 act	ssDAF12 agonist	DAX1 inh-2
N#C/C(=C\c1c(Oc2ccccc2Cl)nc2ccccn2c1=O)C(=O)NC1CCS(=O)(=O)C1 (stereo not given)	-0.5	2.4	-0.8	1.5	-0.5	-0.5
N#C/C(=C(/O)c1ccc(Cl)cc1)c1nc2ccccc2[nH]1	-0.3	0.7	0.6	-0.1	-0.7	0.1
O=C(CCNC(=O)c1ccccc1Cl)Nc1nc2ccccc2s1	3.1	3.9	8.9	6.4*	0.6	1.9
CCCNC(=O)c1cc(C2CCCN(S(=O)(=O)c3cccs3)C2)on1 (stereo not given)	-1.0	-7.5	-2.4	-2.3	1.1*	x
Nc1cccc2c1C(=O)c1ccc(Cl)cc1C2=O	3.7*	3.5	6.0	2.7	-0.8	2.1
O=C(/C=C/c1ccccc1)NC1CC2CCC1C2 (stereo not given)	1.2	5.3	7.0	1.0	-0.8	0.4
Cc1ccc(-c2nn(-c3ccccc3)cc2C(N)=O)o1	0.9	-1.3	3.4	2.2	-1.2	0.0
CCOc1ccc(C(=O)Nc2nc3ccccc3[nH]2)cc1OCC	-2.8	-2.0	-4.7	-2.9	-2.1	-3.1
O=C(Nc1ccc(Br)cc1F)c1ccc2c(c1)OCCO2	2.6	1.5	11.5*	3.6	0.7	-1.1
Cc1ccc(C)c(SCC(=O)NNC(=O)c2ccccc2)c1	-0.5	-2.6	-1.1	-1.5	-1.0	-0.6
C=CCN(C(=O)c1ccccn1)C(C(=O)NCc1ccccc1)c1ccccc1F (stereo not given)	-0.2	-1.6	-1.1	0.6	-0.9	0.8
CCn1c(SCC(=O)Nc2cc(C)on2)nc2c([nH]c3ccccc32)c1=O	0.7	-1.5	1.1	6.0*	0.3	0.1
CC(=O)Nc1ccc(Sc2ncccc2C(=O)Nc2cc(Cl)cc(Cl)c2)cn1	0.0	-3.1	1.7	0.7	1.1*	0.2
CN(C)S(=O)(=O)c1ccc(Cl)c(NC(=O)COc2ccccc2[N+](=O)[O-])c1	-0.8	0.7	-1.4	-1.2	0.9*	0.7
CN(C)c1ccc(C(=O)NN2C(=O)c3ccccc3C2=O)cc1	-0.2	0.4	10.7*	-0.2	-1.2	0.0
CC(=O)Nc1cccc(Oc2cnc3ccccc3n2)c1	2.1	-1.1	5.7	4.2	-0.2	4.6*
COC(=O)c1ccccc1NC(=O)COC(=O)c1cccnc1	0.3	0.4	0.8	-0.5	-0.8	1.5
CCCOC(=O)C1=C(C)NC2=C(C(=O)CCC2)C1c1cccs1 (stereo not given)	-0.4	-2.8	-2.0	-2.5	2.1*	1.3
O=[N+]([O-])c1ccc(-c2cn(-c3ccc(Cl)cc3)cn2)cc1	3.3	5.6	9.0	3.9	0.3	x
O=C(Nc1csc(Cl)c1)c1ccccc1	0.9	1.6	5.5	-0.4	-0.8	x
Cc1ccc(-n2c(Cn3ncc4ccccc4c3=O)n[nH]c2=S)cc1	-0.4	-0.7	-0.7	0.6	1.3*	1.3
Cc1ccc(C(=O)N/N=c2\sc3ccccc3n2C)cc1	-0.2	-2.0	-0.9	1.4	-1.1	-0.1
CCOC(=O)c1c(NC(=O)COC(=O)c2cc(OC)c(OC)cc2[N+](=O)[O-])sc(C)c1C	0.1	-0.8	-0.6	2.6	1.4*	1.6
CC(C)(C)n1nnnc1C(c1ccc(Cl)cc1)N1CCCc2ccccc21 (stereo not given)	0.1	-3.3	1.1	2.0	0.1	1.5
C=CCn1c(SCC(=O)N2CCCC2)nc2c([nH]c3ccccc32)c1=O	1.0	-1.8	0.7	6.3*	1.0*	0.3
SMILES	DAX1 inh-1	SMARCA2 activ	hgDAF-12 ag	hcDAF-12 act	ssDAF12 agonist	DAX1 inh-2
COc1ccc(C(C)=O)cc1COC(=O)Cc1n[nH]c(=O)c2ccccc12	1.5	-0.9	0.8	0.0	-0.9	5.3*
O=C(O)c1cc(/C=C/c2ccc(N3CCOCC3)c([N+](=O)[O-])c2)nc2ccccc12	0.3	6.3	-2.3	0.5	-0.7	0.2
CC(C)(C)Nc1nc2cc([N+](=O)[O-])ccc2o1	0.3	-1.6	0.0	0.4	-1.0	-0.5
CC(=O)NC(=S)Nc1ccccc1C(=O)NC1CCCCC1	1.1	-2.4	3.3	-0.5	3.9*	-0.1
COc1ccc(C(=O)Nc2ccccc2C(=O)Nc2cc(C)ccn2)cc1	0.7	0.9	5.3	2.9	-1.5	0.8
Cc1cc(N2Cc3ccccc3C2)ccc1C=O	1.5	0.5	13.1*	5.3	-0.1	0.1
COc1ccc(OC)c(CC(NC(C)=O)C(=O)NC2CCN(c3c(Cc4ccccc4)c(C)nc4ncnn34)CC2)c1 (stereo not given)	-0.7	-0.8	3.1	-0.4	-1.3	0.5
Cc1cc(C)c2nc(Nc3nc(CSc4nc5ccccc5[nH]4)cc(=O)[nH]3)nc(C)c2c1	-0.2	-2.8	-3.7	-2.2	-2.1	0.8
CCCc1cc(=O)[nH]c(SCC(=O)Nc2ccc(Cl)c(S(=O)(=O)N3CCOCC3)c2)n1	1.6	-5.0	-2.4	-1.9	-0.8	-0.9
CCc1nc(SCC(=O)Nc2cc(C)on2)c2c(C)c(C)sc2n1	-0.2	1.9	-1.4	-1.9	-0.3	5.7*
CCOc1cc(C(=O)Nc2cccnc2)cc(OCC)c1OCC	-1.0	0.0	1.0	3.7	1.2*	1.2
O=C(O)CNC(=O)c1ccccc1	1.1	0.1	2.5	-2.5	-1.7	-0.2
O=C(COc1ccc(S(=O)(=O)N2CCOCC2)cc1)NCc1ccco1	0.2	-0.9	0.2	-2.0	1.6*	0.3
O=C(Nc1ccc(NC(=O)c2ccc(Cl)cc2Cl)cc1)c1ccc2c(c1)OCO2	0.0	3.3	0.4	0.7	-1.0	-1.6
Cc1ccc2nc3c(c(N)c2c1)CCN3C	0.5	6.7	6.5	6.2*	-0.2	3.6
N/C(=N\OC(=O)CCC1CCCC1)c1ccccn1	4.2*	3.2	8.4	0.7	-0.5	1.5
CN1CCN(CC(O)COc2ccc(OCC(O)CN3CCN(C)CC3)cc2)CC1 (stereo not given)	0.4	-0.8	0.8	0.2	-0.8	-1.8
COc1ccc(C(=O)N2CCCC(c3nc(-c4cc(OC)c(OC)c(OC)c4)no3)C2)cc1 (stereo not given)	x	x	x	x	x	-1.1
CCc1ccc(NC(=S)NC(=O)c2c(-c3ccccc3Cl)noc2C)cc1	0.3	4.6	4.4	2.1	-0.8	0.5
Cc1ccc(C(=O)c2cc3ccccc3o2)cc1	1.6	4.5	11.8*	3.2	-0.1	2.8
COc1ccc(C(=O)/C=C/Nc2ccccn2)c(OC)c1	3.0	2.2	8.7	3.2	0.8	x
CCOc1ccc(N(Cc2nnc3n2CCCCC3)C(=O)Nc2cccc(C)c2)cc1	0.7	-5.2	-2.1	0.8	-1.3	6.6*
N/C(=N\NC(=O)Nc1ccc(Cl)cc1)c1ccccn1	0.6	5.3	5.1	5.6*	0.2	2.5
